The values that follow come from PubChem BioAssay (NCI).

Holding throughout (experiment): NCI-60 one-dose screen, 48 h (100 = growth as untreated, 0 = no growth, -100 = all killed)
Common to all, as to conditions: 10 µM

In experiment [1] the test system is HT29 colon.
Experiment [2] deals with SNB-75 CNS.
In experiment [3] the test system is SNB-19 CNS.
In experiment [4] the test system is U251 CNS.
Experiment [5] relates to PC-3 prostate.
For experiment [6], the system named is SK-MEL-5 melanoma.
In experiment [7] the test system is UACC-62 melanoma.
Experiment [8] relates to LOX IMVI melanoma.
In experiment [9] the test system is SK-MEL-28 melanoma.
Experiment [10] concerns SK-MEL-2 melanoma.
Experiment [11] deals with EKVX NSCLC.
Experiment [12] has as its system SN12C renal.
Experiment [13] has as its system UO-31 renal.
For experiment [14], the system named is TK-10 renal.
Experiment [15] has as its system ACHN renal.
For experiment [16], the system named is CAKI-1 renal.
Experiment [17] has as its system CCRF-CEM leukemia.
Experiment [18] deals with MOLT-4 leukemia.
In experiment [19] the test system is SR leukemia.
Experiment [20] concerns A498 renal.

The panel holds about 83,000 compounds, 20% with a hit somewhere; the sample as a whole holds those more often.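 Single-dose data. Exposure time 48 hours. Values below 10 considered active.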 Unmarked numbers belong to inactive results. The source made the active and inactive calls.

For the compound `N#CCCN(NC(=O)OCc1ccccc1)C(=O)OCc1ccccc1`, the growth in [1] was 106%; in experiment [2] it was 81.4%; in [3], 108%; in experiment [4] it was 102%; in experiment [5] it was 93.4%; in experiment [6], 108%. The growth in experiment [7] was 101%; in [8], 94.3%; in [9], 119%; in experiment [10], 106%; in experiment [11], 91.8%; in experiment [12], 106%. The growth in experiment [13] was 80.7%; in [14], 120%; in [15], 102%; in [16], 88.4%; in experiment [17], 99%; in [18] it was 97.1%. Besides, in experiment [19], the growth was 107%.

For `Nc1cc2c(cc1Cl)-c1ccc([N+](=O)[O-])cc1/C2=N\O`, the growth in [1] is 82.5%; in experiment [2], 66.6%; in experiment [3], 93.6%; in experiment [4], 67.7%; in [5], 52%; in [6], 82.5%. Also, the growth in experiment [7] was 78%; in experiment [8], 53.8%; in experiment [9], 109%; in [10], 106%; in experiment [11], 66%; in experiment [12] it was 88.2%. Moreover, the growth in experiment [13] is 33.3%; in experiment [14], 48.7%; in experiment [15], 63.3%; in [16], 55.6%; in [17], 28.7%; in [18], 37.9%. Also, the growth in [19] is 10.8%.

On to `Clc1cc2c(c(CSc3nc4ccccc4n4cccc34)c1)OCOC2`, for which the growth was 88.3% in experiment [1]; 62% in experiment [2]; 107% in experiment [3]; 85.9% in experiment [4]; 60.5% in [5]; 83.7% in experiment [6]. In addition, the growth is 112% in [7]; 87.5% in experiment [8]; 92.8% in experiment [9]; 79.7% in experiment [10]; 70.6% in experiment [11]; 81.5% in [12]. The growth was 74% in experiment [13]; 79.4% in experiment [14]; 87.9% in experiment [15]; 102% in experiment [20]; 93.7% in experiment [17]; 94.8% in experiment [18]. In [19], the growth was 29.2%.

With `CC(=O)n1c(-c2ccc(Cl)c(Cl)c2)cn(-c2ccc(Cl)cc2)c1=O`, the growth was 12.8% in experiment [1]; -0.456% (active) in [2]; 18.4% in [3]; 26.6% in [4]; -31.2% (active) in experiment [5]; 9.15% (active) in experiment [6]. The growth in [7] was 18%; in [8], 18.2%; in [9], 7.17% (active); in [10], 80.9%; in experiment [11], 30.3%; in experiment [12] it was 46.9%. The growth is 3.31% (active) in [13]; 54.4% in experiment [14]; 22.8% in experiment [15]; 4.91% (active) in [20]; -26.3% (active) in experiment [17]; 18.4% in [18]. Also, the growth in experiment [19] was 0.989% (active).

With `COc1ccc(OC)c(/C=C/c2nc(SC)n(-c3ccc(Cl)cc3)n2)c1`, the growth in [1] is 90.3%; in [2] it was 72.1%; in experiment [3] it was 81.4%; in experiment [4], 78.1%; in [5], 38.9%; in experiment [6], 53.4%. Besides, the growth is 49.5% in experiment [7]; 83.3% in experiment [8]; 85.1% in experiment [9]; 88.5% in [10]; 61.4% in experiment [11]; 80.3% in experiment [12]. For the same compound, the growth in experiment [13] was 39.6%; in experiment [14], 92.3%; in experiment [15], 67.9%; in experiment [16] it was 64.5%; in experiment [17], 71.4%; in [18], 73%. Also, the growth in experiment [19] was 41.5%.

For the compound `Nc1nc(Nc2ccccc2)n[nH]1`, the growth was 105% in [1]; 90.6% in experiment [2]; 94.6% in experiment [3]; 100% in [4]; 116% in experiment [5]; 106% in experiment [6]. Also, the growth in experiment [7] is 90.7%; in [8], 100%; in experiment [9], 109%; in experiment [10], 103%; in experiment [11] it was 95.8%; in [12], 101%. Moreover, the growth in [13] is 82.3%; in [14], 101%; in experiment [15], 89.7%; in experiment [20], 108%; in [17], 97.7%; in experiment [18], 106%. Further, the growth in experiment [19] was 102%.

With `CCN1Cc2c(/C=C/c3ccccc3)nc3ccc(OC)cc3c2N(c2cccc(Cl)c2)C1`, the growth in experiment [1] is 64.2%; in experiment [2] it was 63.6%; in experiment [3], 93.3%; in experiment [4], 76%; in experiment [5] it was 20.2%; in experiment [6] it was 20.6%. Also, the growth in experiment [7] was 52.3%; in [8], 73%; in [9] it was 95.9%; in experiment [10] it was 77.5%; in experiment [11] it was 66.9%; in experiment [12], 60.6%. The growth in [13] is 63.8%; in experiment [14] it was 101%; in experiment [15] it was 98%; in experiment [20], 85.5%; in experiment [17], 58.6%; in experiment [18], 55.4%. Also, in [19], the growth was 11.7%.

With `COc1ccc(Cl)cc1C(=O)Nc1nc2ccc(Cl)cc2s1`, the growth was 109% in experiment [1]; 74.3% in experiment [2]; 103% in experiment [3]; 87.3% in [4]; 84.4% in experiment [5]; 92.8% in experiment [6]. The growth was 91.5% in experiment [7]; 81.2% in [8]; 105% in experiment [9]; 104% in [10]; 76.2% in experiment [11]; 91.7% in [12]. Moreover, the growth was 58.2% in experiment [13]; 127% in [14]; 85.9% in experiment [15]; 84.4% in experiment [16]; 86.4% in experiment [17]; 95.6% in experiment [18]. In [19], the growth was 87.7%.
